Screening results from PubChem BioAssay.
KDM5B inh: blocks human KDM5B histone demethylase activity | Potency, µM (titrated, usually from 57.7 µM), most hits filed as inhibitors | 220,000 tested, 2.6% active | AID 1347165 | Q9UGL1 | KDM5B demethylase, FDH-coupled NADH fluorescence (FDH is formaldehyde dehydrogenase); active = well fitted inhibition curve with a large enough effect; also: 0% is about no effect; nearly all actives have a fitted effect of over 70% in size
Target sequence (Q9UGL1 whole entry, looked up): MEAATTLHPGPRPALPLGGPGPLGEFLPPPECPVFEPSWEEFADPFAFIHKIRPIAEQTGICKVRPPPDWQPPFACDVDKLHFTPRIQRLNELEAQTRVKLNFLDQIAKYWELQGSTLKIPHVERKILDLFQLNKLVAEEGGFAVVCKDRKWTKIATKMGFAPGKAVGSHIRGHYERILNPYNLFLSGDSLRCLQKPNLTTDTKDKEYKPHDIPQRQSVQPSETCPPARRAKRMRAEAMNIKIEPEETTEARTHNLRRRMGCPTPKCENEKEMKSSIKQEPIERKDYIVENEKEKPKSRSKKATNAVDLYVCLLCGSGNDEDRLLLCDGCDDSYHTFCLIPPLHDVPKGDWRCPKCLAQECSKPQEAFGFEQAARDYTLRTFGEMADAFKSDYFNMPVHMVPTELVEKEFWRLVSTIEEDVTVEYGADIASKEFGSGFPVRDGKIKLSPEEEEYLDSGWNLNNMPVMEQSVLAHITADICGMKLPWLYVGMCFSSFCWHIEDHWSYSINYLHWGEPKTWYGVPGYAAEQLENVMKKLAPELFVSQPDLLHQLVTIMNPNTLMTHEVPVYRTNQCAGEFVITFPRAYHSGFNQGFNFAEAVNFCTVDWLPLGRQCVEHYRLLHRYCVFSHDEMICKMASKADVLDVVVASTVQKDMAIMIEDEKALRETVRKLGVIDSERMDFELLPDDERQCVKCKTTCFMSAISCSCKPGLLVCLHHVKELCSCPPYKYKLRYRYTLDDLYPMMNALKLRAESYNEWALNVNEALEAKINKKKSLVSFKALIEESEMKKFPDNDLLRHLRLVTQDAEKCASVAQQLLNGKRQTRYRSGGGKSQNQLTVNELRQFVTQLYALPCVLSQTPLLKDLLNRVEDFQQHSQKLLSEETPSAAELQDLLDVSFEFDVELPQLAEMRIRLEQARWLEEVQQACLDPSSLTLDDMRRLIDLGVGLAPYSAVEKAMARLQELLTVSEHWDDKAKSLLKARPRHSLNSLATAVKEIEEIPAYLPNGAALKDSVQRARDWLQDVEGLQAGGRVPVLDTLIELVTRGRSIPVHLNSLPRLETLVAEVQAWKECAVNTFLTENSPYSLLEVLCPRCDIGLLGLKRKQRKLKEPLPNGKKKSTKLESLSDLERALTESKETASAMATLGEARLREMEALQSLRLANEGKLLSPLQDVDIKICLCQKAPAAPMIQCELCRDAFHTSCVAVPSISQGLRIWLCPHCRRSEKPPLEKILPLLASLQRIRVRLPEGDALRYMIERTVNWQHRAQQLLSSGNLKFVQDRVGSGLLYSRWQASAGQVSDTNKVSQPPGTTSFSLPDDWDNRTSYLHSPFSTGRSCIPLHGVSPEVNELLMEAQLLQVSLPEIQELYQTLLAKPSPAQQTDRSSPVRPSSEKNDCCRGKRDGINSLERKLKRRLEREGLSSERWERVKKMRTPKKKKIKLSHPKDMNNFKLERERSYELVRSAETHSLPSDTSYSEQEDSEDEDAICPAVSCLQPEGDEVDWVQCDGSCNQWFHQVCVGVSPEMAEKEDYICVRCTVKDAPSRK
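Inhibition is measured as reduced NADH fluorescence generation from FDH coupling to formaldehyde release. Truncated KDM5BΔAP at 200 nM final acts on H3K4me3 peptide (12.5 µM in substrate mix) in pH 7.5 HEPES buffer with Tween-20, 30 min, room temperature.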
* = called active by the depositor; i = inactive. The full list was thinned out, with hits kept by preference. Potency is read from the fitted curve at half-maximal effect.

SMILES	KDM5B inh
COc1ccc([C@@H](NC(=O)c2ccc3nccn3c2)C2CC(O)C2)cn1 (stereo not given in full)	20µM*
CC(CC(=O)O)CC(=O)NCCN1CCCCC1 (stereo not given)	i
O=C(NCc1cccs1)c1ccccc1-c1ccccc1	i
O=C(c1ccc(Cl)cc1)N1CC2(CCN(C3COC3)CC2)Cc2ccccc21	i
Cc1cc2ccccc2n1CC(=O)N(Cc1ccccc1)C1CC1	i
COc1ccc(-c2nccc3c(=O)cc(N4CCOCC4)oc23)cc1OC	i
CCn1ncc(N2CCCC(CC(=O)N3CCN(c4ccccn4)CC3)C2)cc1=O (stereo not given)	i
O=C(NC1CC1)c1ccc2cc[nH]c2n1	i
C#CCNC(=O)C(CCSC)NC(=O)c1ccc2ccccc2n1 (stereo not given)	i
CCc1nc2nccc(-c3cccc(OC)c3)n2n1	25µM*
O=C(c1ccccc1)N1CC2(CCCN2C2COC2)Cc2ccccc21 (stereo not given)	i
O=C1NCCCCCN(C(=O)c2ccc3ccccc3n2)[C@H]2CCC[C@@H]12	i
COc1ccc(S(=O)(=O)Nc2cc(C)cc(C)c2)c2cccnc12	i
Cc1ccc2c(c1)N1C(=O)OC[C@@H]1CCN(Cc1ccccn1)C2	i
CCCCS(=O)(=O)N1CCCC2(C1)Nc1cccnc1NC2=NCc1ccccc1 (stereo not given)	28µM*
O=C1c2c(nc(COc3ccccc3)n2Cc2ccccc2)NCCN1CC1CC1	i
CS(=O)(=O)N1CCC(OC2CCN(C(=O)NCc3ccc(F)cc3)CC2)CC1	i
COc1ccc2[nH]c(C(=O)N3CCC4(CC3)c3nc[nH]c3CCN4C)cc2c1	28µM*
COc1ccc(C(=O)N[C@H]2CC[C@]3(C)CCC([C@H](C)C(=O)N(C)Cc4cccnc4)[C@H](O)[C@H]3[C@@H]2C)cc1 (stereo not given in full)	i
CC(C)[C@@H](C(=O)Nc1ccc(N(C)C)cc1)n1nnc2ccccc2c1=O	i
CCCS(=O)(=O)Nc1ccc2n(c1=O)C[C@H]1C[C@@H]2CN(C(=O)c2ccc(-c3ccccc3)cc2)C1	20µM*
O=C(OC1CCCCC1)c1ccc(SCc2ccccc2F)c([N+](=O)[O-])c1	i
Cn1cc(-c2cc(-c3cnn(C)c3)[nH]n2)cn1	i
COc1ccc(C=O)cc1COC(=O)COc1ccc(Cl)cc1Cl	i
O=C(NC1CC1)C1CC(=O)N(c2n[nH]c3cccc(F)c23)C1 (stereo not given)	i
SMILES	KDM5B inh
O=C(NCc1nnc2ccc(-c3ccc(F)cc3)nn12)c1ccc(Cl)s1	28µM*
Cn1ncc2c(C(=O)NCc3cccnc3)cc(-c3ccc([S+](C)(=O)[O-])cc3)nc21	79µM*
CC(C)(Oc1nn(CCN2CCOCC2)c2ccccc12)C(=O)NCc1ccncc1	i
COc1ccccc1C(=O)N1CCn2c(nn(-c3cccc(Cl)c3)c2=O)C1	i
O=C(CCCc1ccccc1)N1C[C@@H](CO)[C@H](c2nc(C3CC3)no2)C1	i
COc1ccc(C(=O)Nc2cccc3ccc(C)nc23)cc1Cl	i
CC(=O)N1CCCC2(C1)CN(C)c1ccc(C(=O)NCC(C)C)cc12 (stereo not given)	32µM*
O=C(Nc1cccc(F)c1)c1cnc2c(c1)N(C(=O)CCc1ccccc1)CCC2	i
CC(C)NC(=O)c1ccccc1Cl	i
Cc1ccc2nc(-c3cccnc3)cc(C(=O)NCCc3ccc(F)cc3)c2c1	i
O=C(N[C@H]1CCN2C(=O)c3cc(-c4ccc(Cl)cc4)ccc3NC(=O)[C@@H]2C1)c1ccncc1	i
Cc1ccc(C(=O)c2sc(Nc3ccc(Cl)cc3C)nc2N)cc1	i
NC(=O)CO[C@@H]1CO[C@H]2[C@@H]1OC[C@@H]2NC(=O)c1ccc(C(F)(F)F)cc1	i
Cc1cccc(-c2nc(C3CC(=O)N(c4ccc(Cl)cc4)C3)no2)c1 (stereo not given)	i
Cc1ccc(C)c(S(=O)(=O)N2CCCN(C)c3ccccc32)c1	i
O=C(O)C12CC3(Br)CC(Br)(CC(Br)(C3)C1)C2	i
Cc1c(-c2ccccc2)oc2c(C(=O)Nc3ccc(N4CCN(C)CC4)cc3)cccc2c1=O	i
Cc1cccc(OCCc2noc(C3CCCCN3Cc3cccnc3)n2)c1 (stereo not given)	i
O=C(C1CCC1)N1CCC(Cc2nc(C3CCOCC3)no2)CC1	i
Cc1nc2cc(NC(=O)c3ccc(C(C)C)cc3)ccc2o1	i
CCc1noc(-c2cn(C3CCCN(C(=O)c4ccc(OC(F)(F)F)cc4)C3)nn2)n1 (stereo not given)	i
O=C(Nc1ccc(Cl)cc1Cl)c1ccnc2[nH]ccc12	i
COCCC(=O)N1CCC(n2c(C)cnc2C2CC2)CC1	i
O=c1cc(N2CCOCC2)oc2c(-c3cccc(F)c3)nccc12	40µM*
CCc1ccc(-c2nc(C3CC(=O)N(c4ccc(C)cc4)C3)no2)cc1 (stereo not given)	i
SMILES	KDM5B inh
COc1ccc(C(=O)N[C@H]2C[C@H]3C(=O)Nc4ccc(-c5cccs5)cc4C(=O)N3C2)cc1	35µM*
O=C(NC1CCCCC1)N[C@@H]1C=C(C(=O)N[C@H]2CCCNC2=O)C[C@@H](O)[C@@H]1O	i
Cc1noc(-c2cn(C3CCN(C(=O)c4sccc4C)C3)nn2)n1 (stereo not given)	i
O=C(NC1CCCC1)C(=O)N1CCN(C(=O)c2cc3ccccc3[nH]2)CC1	i
CCCCN1C(=O)[C@@H]2C[C@@H](O)CN2C2(CN(Cc3cccs3)C2)C1=O	i
Cc1ccc(S(=O)(=O)NC[C@H]2O[C@@H](CC(=O)N3CCN(c4ccccn4)CC3)[C@H](O)[C@@H]2O)cc1	28µM*
COc1ccc(C(=O)N2CCc3c([nH]c4ccccc34)C2C(F)(F)F)cc1 (stereo not given)	i
CC(C)CCNC(=O)Cc1cccs1	i
CCCNC(=O)NC(=O)CN(C)c1ccccc1	i
NC(=O)CO[C@@H]1CO[C@H]2[C@@H]1OC[C@@H]2NC(=O)Nc1cccc2ccccc12	28µM*
O=C(COC(=O)C1CCC1)c1ccc[nH]1	i
O=C(NCc1nnc2n1C(C(=O)NCc1ccc(F)cc1)CC2)c1ccc(Cl)cc1Cl (stereo not given)	i
CC(C)CCNC(=O)NC(=O)CCl	i
C#CCN(C)C[C@@H]1C=C(C)[C@H](Cc2nnc(-c3ccccc3F)o2)C[C@H]1C(C)C	35µM*
CC(C)CN(Cc1cccnc1)C1CN(C(=O)CCc2nc3ccccc3s2)C1	i
O=C(NC(O)C(=O)c1ccccc1)c1ccccc1 (stereo not given)	i
O=C(NC1CCCCCCC1)C1(c2ccccc2)CCC1	i
CCC1CCc2c(sc(NC(=O)COCC(=O)O)c2C(=O)Nc2ccccc2C)C1 (stereo not given)	i
Cc1cc2oc(C(=O)Nc3nonc3-c3cccs3)c(C)c2cc1C	i
O=C(Cn1nc2c(cc1=O)CCCC2)N1CCCC1	i
COC(=O)[C@@H]1Cc2c([nH]c3ccccc23)[C@H]2C[C@H](NCCNC(C)=O)C[C@@H](c3ccccc3)N21	28µM*
C1=C(c2nc(-c3ccc(N4CCOCC4)cc3)cc3c2ccn3Cc2cccnc2)CCOC1	28µM*
S=C(NCCc1ccccc1Cl)Nc1ccc(Cl)c(Cl)c1	i
CCOC(=O)c1nn(-c2ccc(Cl)cc2)c(C)cc1=O	i
COc1ccc(CNC(=O)[C@@H]2Cc3nc[nH]c3CN2C(=O)NC2CCCCC2)cc1	32µM*
COc1ccc(CCNC(=O)c2noc(-c3ccc(F)cc3)n2)cc1OC	i
CC(=O)N1CCN(C(=O)c2ccc3c(c2)NC(C)(COc2cccnc2)CO3)CC1 (stereo not given)	i
CCC[C@H]1CN(C(=O)c2ccc3c(c2)nc(NCCOC)n3C)C[C@@H]1N	i
